From PubChem BioAssay
Calls of active or inactive are those of the source.

Tests used:
Albumin (Bos taurus) = Albumin (Bos taurus) (UniProt P02769); assay: compounds binding labelled BSA control protein – biochemical, small-molecule microarray, Alexa647 label, 635/667 nm fluorescence, artefact control for SMM control protein annotation, profiling panel (AID 1118); details: BSA-A647 binding, fluorescence 635 nm, higher = more signal;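 note: score merges 667 nm emission intensity and signal-to-noise per printed compound spot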
[1] = probe aXIP binding to arrayed compounds – biochemical, NeuroSMM set, 635/667 nm fluorescence, primary screen (AID 1119); details: small-molecule microarray, higher = more signal, called active from +8 up or from −8 down;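 note: probe is the protein aXip251-270 applied at 1 µg/mL to compound-printed slides; binding of probe to printed compounds measured as 667 nm fluorescence plus signal to noise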
[2] = probe aNOTCH3 binding on compound microarray – biochemical, small-molecule microarray, 635/667 nm fluorescence, primary screen (AID 1120); details: higher = more signal;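 note: probe is a biotin-tagged antibody raised against NOTCH3 rather than NOTCH3 protein; score merges spot fluorescence near 667 nm with spot signal to noise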
[3] = probe aNOTCH2 binding on compound microarray – biochemical, small-molecule microarray, 635/667 nm fluorescence, primary screen (AID 1121); details: higher = more signal;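 note: score merges feature fluorescence read at 667 nm with its signal to noise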
[4] = molecular target: Carbonic anhydrase 2 (Homo sapiens) (UniProt P00918); assay: compounds binding carbonic anhydrase 2 – biochemical, small-molecule microarray, Alexa647-labelled CAII, profiling panel (AID 1122); details: CAII-A647 binding fluorescence, higher = more signal
[5] = COS7 lysate on small-molecule microarray, probe aHis, 635 nm (AID 1123); details: COS7 cell lysate, fluorescence, higher = more signal;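 note: z-score combines 667nm fluorescence intensity with signal-to-noise per printed compound spot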
[6] = probe aLAP1 signal on lysate-treated microarray – cell lysate, small-molecule microarray, COS7 lysate, primary screen (AID 1124); details: probe aLAP1, fluorescence, higher = more signal;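 note: lysate comes from COS7 cells expressing LAP1 and is applied at 0.3 µg/mL; score merges spot fluorescence near 667 nm with signal-to-noise over triplicate slides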
Sam68 (KHDRBS1) = assay: compounds binding KHDRBS1 protein – biochemical, small-molecule microarray, 635 nm fluorescence, primary screen (AID 1125); details: higher = more signal;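 note: score merges 667 nm channel intensity with signal to noise over triplicate slides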
[7] = system: Chordin-like protein 2 (CHRDL2); assay: compounds binding chordin-like 2 – biochemical, small-molecule microarray, 635 nm fluorescence, primary screen (AID 1126); details: fluorescence 635 nm, higher = more signal;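 note: printed compound slides probed with Chrdl2 protein at 4 µg/mL for 1 h at 4 C; score merges 667 nm emission intensity with signal to noise over three replicate slides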
[8] = molecular target: Concanavalin-A (Canavalia ensiformis) (UniProt P02866); assay: compounds binding concanavalin A lectin – biochemical, small-molecule microarray, Alexa647 label, 635 nm, artefact control for SMM control protein annotation, primary screen (AID 1127); details: ConA-A647 binding fluorescence, higher = more signal;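 note: z combines 667 nm emission intensity with signal-to-noise across three replicate slides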
Sequence of Concanavalin-A (Canavalia ensiformis) (P02866 whole entry, looked up): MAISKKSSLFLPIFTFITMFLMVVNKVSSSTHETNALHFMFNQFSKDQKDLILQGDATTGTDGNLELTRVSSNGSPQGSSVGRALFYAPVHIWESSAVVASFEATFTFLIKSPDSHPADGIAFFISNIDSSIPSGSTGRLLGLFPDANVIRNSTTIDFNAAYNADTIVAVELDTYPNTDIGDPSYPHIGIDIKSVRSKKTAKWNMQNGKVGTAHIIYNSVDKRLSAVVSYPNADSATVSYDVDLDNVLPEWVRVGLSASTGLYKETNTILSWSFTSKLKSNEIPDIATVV

Sequence of Albumin (Bos taurus) (P02769 whole entry, looked up): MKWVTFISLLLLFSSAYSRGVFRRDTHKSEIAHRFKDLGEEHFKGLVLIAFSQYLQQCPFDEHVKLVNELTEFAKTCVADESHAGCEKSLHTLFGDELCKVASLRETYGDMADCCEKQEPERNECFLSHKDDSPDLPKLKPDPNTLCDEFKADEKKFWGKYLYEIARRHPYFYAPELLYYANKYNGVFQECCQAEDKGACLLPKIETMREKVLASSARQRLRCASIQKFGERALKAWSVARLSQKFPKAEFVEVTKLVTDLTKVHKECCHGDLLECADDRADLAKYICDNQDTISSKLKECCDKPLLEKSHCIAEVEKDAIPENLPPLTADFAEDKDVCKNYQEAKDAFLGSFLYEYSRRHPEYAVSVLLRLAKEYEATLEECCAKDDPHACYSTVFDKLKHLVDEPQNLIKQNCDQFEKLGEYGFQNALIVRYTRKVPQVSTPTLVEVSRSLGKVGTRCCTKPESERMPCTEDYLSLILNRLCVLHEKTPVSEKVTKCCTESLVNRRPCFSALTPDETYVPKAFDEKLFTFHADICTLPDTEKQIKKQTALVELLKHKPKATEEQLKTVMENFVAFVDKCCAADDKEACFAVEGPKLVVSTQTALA

SMILES | composite z-score (Albumin (Bos taurus)) | composite Z-score [1] | composite z-score [2] | composite z-score [3] | composite z-score [4] | composite z-score [5] | composite z-score [6] | composite z-score (Sam68 (KHDRBS1)) | composite z-score [7] | composite z-score [8]
O=C1O[C@@H](c2ccccc2)[C@@H](c2ccccc2)N2[C@@H](c3ccc(OCCO)cc3)[C@]3(C(=O)Nc4ccc(C#CCCO)cc43)[C@@H](C(=O)N3CCN(c4ncccn4)CC3)[C@H]12 | 0.536 | 0.337 (inactive) | 0.143 | -0.0684 | 0.485 | 1.87 | 0.188 | 1.32 | 0.168 | 1.17
CCOC(=O)C1=CCC(c2cccc3ccccc23)N(S(=O)(=O)c2ccc(C)cc2)C1 (stereo not given) | 0.816 | 0.494 (inactive) | 0.056 | -0.0731 | 0.401 | 1.41 | 0.117 | 1.12 | 0.341 | 1.08
Cc1ccc(S[C@]2(C(=O)NCCCN(C)C)CC(=O)N(C3CCCCC3)[C@@H]2c2ccc(CO)cc2I)cc1 | -1.58 | -0.102 (inactive) | 0.0836 | -0.107 | 0.442 | 1.51 | 0.379 | -0.171 | -0.801 | -1.49
Cc1cc(C)c(C(O)C2C=CC3C(=O)N(C)C(=O)C3N2N2CCCCC2)c(C)c1 (stereo not given) | 0.477 | 1.16 (inactive) | 0.364 | 0.192 | 0.74 | 1.81 | 0.83 | 1.29 | 0.245 | 1.15
CC(C)C[C@@H]1NC(=O)[C@H](CC(C)C)NC(=O)[C@@]23C(=O)N[C@@H](Cc4ccccc4)C2[C@H](C)[C@@]2(C)O[C@H]2C3/C=C/CC/C=C/CNC1=O (stereo not given in full) | 0.734 | -0.392 (inactive) | -0.0657 | -0.118 | 0.578 | 0.268 | -0.219 | 1.05 | 0.702 | 1.02
C=CC[C@]1(C(=O)N2CCCCC2)N=C(c2ccc(OCCCO)cc2)O[C@H]1c1ccccc1N=[N+]=[N-] | 0.947 | 0.103 (inactive) | 0.486 | 0.284 | 0.789 | 2.81 | 0.941 | 1.3 | -0.154 | 1.13
C=C(C)[C@@H]1CC=C(C(O)C2C=CC3C(=O)NC(=O)C3N2Nc2ccccn2)CC1 (stereo not given in full) | -0.27 | 0.804 (inactive) | 0.441 | 0.0179 | 0.809 | 1.37 | 0.759 | 1.31 | 1.61 | 1.14
CCCCCCc1nc(C2CC2)c(C)c2c1[Si](C(C)C)(C(C)C)OC2 | -1.57 | 0.485 (inactive) | -0.0647 | -0.0942 | -0.364 | -0.641 | -0.35 | -1.28 | 0.63 | -0.693
CO[C@H]1COC(=O)[C@@H](C)COC(=O)[C@H](Cc2ccccc2)NC(=O)CC=C[C@H]1C | -0.73 | 0.0953 (inactive) | -0.208 | -0.223 | -0.315 | -0.557 | -0.399 | 0.294 | 1.48 | -0.268
CCN1C(C)=C(C(=O)OC)[C@@H](c2ccccc2)N2C(=O)[C@@]3(C(=O)OC)O[C@@]12[C@@H]1C(=O)N(c2ccccc2)C(=O)[C@@H]13 | 0.846 | -0.0754 (inactive) | -0.055 | -0.153 | 0.66 | 0.463 | 0.581 | 1.14 | 0.522 | 0.744
CCCNC(=O)[C@@H]1c2ccccc2C(=O)N(Cc2cc(F)cc(C(F)(F)F)c2)[C@H]1c1ccc(CO)cc1 | -0.0179 | 0.457 (inactive) | 0.193 | 0.171 | 0.584 | 2.2 | -0.273 | 1.3 | 0.341 | 1.14
CCOC(=O)C1=C[C@@H](c2ccccc2)N(S(=O)(=O)c2ccc(C)cc2)[C@H]1c1ccc(F)cc1 | 0.823 | -0.263 (inactive) | 0.0836 | 0.111 | 0.283 | 1.57 | 0.284 | 1.16 | -0.0043 | 1.12
O=C1OCCC=C[C@H]2OC34C=CCN(Cc5ccccc5)C(=O)[C@H]3N(CCO)C(=O)[C@@H]4C12 (stereo not given in full) | -0.121 | -0.141 (inactive) | -0.0967 | -0.19 | 0.459 | -0.59 | -0.227 | -1.04 | -0.849 | -1.18
O=C1C[C@@](C(=O)NCCN2CCOCC2)(c2ccc([N+](=O)[O-])cc2)[C@@H](c2ccc(CO)cc2)N1C1CCCCC1 | -0.218 | -0.346 (inactive) | 0.0597 | 0.188 | 0.656 | 1.79 | 0.596 | 1.17 | 0.395 | 1.06
COc1ccc(NN2C(C(O)c3cc(OC)c(OC)c(OC)c3)C=CC3C(=O)N(C4CCCCC4)C(=O)C32)cc1 (stereo not given) | 1.02 | 0.487 (inactive) | 0.831 | 0.531 | 0.211 | 2.42 | 0.754 | 1.3 | -1.2 | 1.1
CCc1cccc(NC(=O)O[C@H]2[C@H](OC(=O)Nc3ccccc3)[C@@H](OC(=O)Nc3ccccc3)[C@@H](OC)O[C@@H]2CO)c1 | 0.819 | -0.477 (inactive) | 0.163 | -0.0527 | 0.806 | 2.69 | 0.421 | 1.29 | -0.061 | 1.14
COC(=O)[C@@]1(Cc2ccccc2N=[N+]=[N-])N=C(c2ccc(OCCCO)cc2)O[C@H]1c1ccccc1CN=[N+]=[N-] | -0.487 | 0.289 (inactive) | -0.0699 | 0.0341 | 0.571 | 2.1 | -0.113 | 1.22 | 0.0008 | 0.456
CO[C@H]1COC(=O)[C@@H](OCc2ccccc2)C=C[C@H](C)[C@@H](OC)COC(=O)[C@H](OCc2ccccc2)C=C[C@@H]1C | -0.695 | -0.738 (inactive) | -0.0682 | -0.179 | -0.516 | -0.838 | -0.885 | -0.693 | -0.51 | -0.218
C#CCNC(/C=C/c1ccccc1)CO (stereo not given) | -0.086 | 0.234 (inactive) | -0.104 | -0.115 | -0.152 | 0.14 | -0.0995 | 0.134 | 0.3 | 0.262
CC1CC/C=C\[C@H]2OC34C=CCN(Cn5nnc6ccccc65)C(=O)[C@H]3N(C(C)CO)C(=O)[C@@H]4C2C(=O)O1 (stereo not given in full) | -0.178 | -0.105 (inactive) | -0.1 | -0.189 | 0.797 | -0.0502 | 0.0114 | -0.579 | -0.764 | -0.309
COc1ccc(C(=O)Nc2ccc(CN3C(=O)[C@]4(O[C@H](CCn5cc(CCO)nn5)[C@@H]([Si](C)(C)c5ccc(OC)cc5)[C@@H]4C)c4ccccc43)cc2)cc1 | -0.343 | -0.213 (inactive) | 0.391 | -0.0649 | 0.697 | 0.88 | -0.153 | 1.32 | 0.276 | 1.15
CO[C@H]1COC(=O)[C@@H](C)NC(=O)CC=C[C@@H](C)[C@H](OC)COC(=O)CC=C[C@@H]1C | -0.731 | 1.16 (inactive) | -0.0679 | -0.201 | -0.576 | -0.724 | -0.517 | 0.32 | 1.46 | -1.28
CC(C)N1CC=CC23O[C@@H]4/C=C\CCCOC(=O)C4[C@H]2C(=O)N(CCCCCO)[C@@H]3C1=O (stereo not given in full) | -1.71 | -0.0102 (inactive) | -0.448 | -0.169 | 0.945 | -0.0414 | 0.64 | -1.74 | -1.9 | -1.26
CCN1C(C)=C(C(=O)OC)[C@@H](c2ccccc2)N2C(=O)[C@@]3(C(=O)OC)O[C@@]12[C@@H]1C(=O)CCC[C@@H]13 | -0.439 | -0.166 (inactive) | -0.0345 | -0.195 | 0.558 | -0.503 | -0.227 | 0.475 | 1.46 | -0.92
CO[C@@H]1COC(=O)CC=C[C@@H](C)[C@H](OC)COC(=O)CC=C[C@H]1C | -0.978 | 0.413 (inactive) | -0.103 | -0.169 | -0.374 | -0.168 | -0.412 | -0.345 | 1.48 | -0.362
CO[C@H]1COC(=O)[C@@H](Cc2ccccc2)NC(=O)[C@@H](C)COC(=O)CC=C[C@@H]1C | -1.03 | -0.179 (inactive) | -0.095 | -0.14 | -0.498 | -0.875 | -0.422 | -0.0602 | 1.24 | -0.773
[N-]=[N+]=NCc1ccccc1C[C@]1(C(=O)N2CCCCC2)N=C(c2ccc(OCCCO)cc2)O[C@H]1c1ccccc1CN=[N+]=[N-] | 0.899 | 0.375 (inactive) | 0.268 | -0.0817 | 0.441 | 2.56 | 0.796 | 1.29 | -0.914 | 1.04
CCC(=O)[C@]12O[C@@]3([C@@H]4C(=O)OCC[C@@H]41)N(CC)C(C)=C(C(=O)OC)[C@@H](c1ccccc1)N3C2=O | -0.499 | -0.302 (inactive) | -0.122 | -0.157 | 0.828 | -0.68 | 0.448 | -0.516 | 0.841 | -0.0306
